As a reminder, the AC50 is the concentration giving half of the maximal activity seen.

We go through 21 molecules from PubChem BioAssay (EPA / NIEHS).

Values joined by “and” are separate entries in the source; they are usually repeats but may differ in a detail not shown here. Equal entries are not always repeated. Inconclusive results are not listed. Active and inactive are the calls of the source. Rule for the calls: active = hit-call score of the fitted dose curve at least 0.9, where 1 is the maximum; inconclusive = response in the unintended direction; inactive = score below 0.9. Where a SMILES comes first, the peptide text is derived from it. Bridges are numbered along the chain shown (N, C = ends). [ ]: non-standard residue; d: D form. The star is where a group is joined. Ileψ(thiazoline)Cys = CC[C@H](C)[C@H](N)C1=N[C@H](C(=O)*)CS1; dOrn = NCCC[C@@H](N)C(=O)O

A short description of assay [1]: TOX21_p53_BLA_p2_viability: Viability Assessment in the Tox21 HCT-116 p53 Agonism Beta-lactamase Assay, Phase 2 (AID 2283591).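 Note: compound exposure lasted 16 h at 37 °C; actives lower the ATP signal meaning cytotoxicity.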 In a few lines:
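HCT-116 p53-bla cells (4000/well) rested 5 h at 37C, then received compounds in DMSO (217-fold dilution) for 16 h at 37C, 5% CO2. After the CCF4 read, CellTiter-Glo was added; ATP luminescence was read after 30 min at room temperature.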

The target of assay [2] is Cellular tumor antigen p53 (Homo sapiens) (UniProt P04637). Nature of the assay: TOX21_p53_BLA_p2_ratio: Tox21 HCT-116 p53 Agonism Beta-lactamase Assay, Ratio, Phase 2 (AID 2283592). In a few lines:
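Plated HCT116 p53-bla cells (4000/well) received compound after 5 h, then 16 h at 37C/5% CO2. CCF4-AM added, 2 h RT. Ratio of 460 to 530 nm emission taken as the p53 reporter signal.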

A short description of assay [3]: TOX21_p53_BLA_p3_viability: Viability Assessment in the Tox21 HCT-116 p53 Agonism Beta-lactamase Assay, Phase 3 (AID 2283593).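 Note: cells exposed to compound for 16 h before reading.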 In a few lines:
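HCT-116 cells (4000/well) rested 5 h at 37C, then got DMSO compounds by pin tool (217-fold dilution) for 16 h at 37C, 5% CO2. After the bla read, CellTiter-Glo was added and luminescence read at 30 min, room temperature.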

Assay [4] deals with Cellular tumor antigen p53 (Homo sapiens) (UniProt P04637). Briefly: TOX21_p53_BLA_p3_ratio: Tox21 HCT-116 p53 Agonism Beta-lactamase Assay, Ratio, Phase 3 (AID 2283596). In a few lines: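 Cells were seeded at 4000/well, rested 5 h at 37C, then dosed with DMSO compound solutions (217-fold dilution) for 16 h. CCF4-AM substrate was loaded for 2 h at room temperature, and the 460/530 nm emission ratio was fitted for gain of signal versus DMSO.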
Sequence of Cellular tumor antigen p53 (Homo sapiens) (P04637 whole entry, looked up): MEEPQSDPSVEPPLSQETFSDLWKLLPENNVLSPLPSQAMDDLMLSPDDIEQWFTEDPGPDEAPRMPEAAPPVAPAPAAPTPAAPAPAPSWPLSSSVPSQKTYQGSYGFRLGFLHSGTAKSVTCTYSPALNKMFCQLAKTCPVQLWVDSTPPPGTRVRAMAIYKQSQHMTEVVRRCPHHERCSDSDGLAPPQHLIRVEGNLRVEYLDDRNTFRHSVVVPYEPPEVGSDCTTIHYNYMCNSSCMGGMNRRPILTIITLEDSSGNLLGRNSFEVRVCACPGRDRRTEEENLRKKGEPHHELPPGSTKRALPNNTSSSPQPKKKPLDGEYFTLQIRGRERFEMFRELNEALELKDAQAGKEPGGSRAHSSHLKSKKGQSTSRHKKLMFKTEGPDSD

Assay [5] can be described thus: TOX21_p53_BLA_p4_viability: Viability Assessment in the Tox21 HCT-116 p53 Agonism Beta-lactamase Assay, Phase 4 (AID 2283597).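 Note: hits lower the luminescence signal meaning cytotoxicity.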 The essentials:
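Readout: ATP luminescence (CellTiter-Glo), measured 30 min after reagent addition at RT. The reagent followed a 2 h CCF4-AM incubation, and the cells had been exposed to compound for 16 h at 37C.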

The target in assay [6] is Cellular tumor antigen p53 (Homo sapiens) (UniProt P04637). Nature of the assay: TOX21_p53_BLA_p5_ratio: Tox21 HCT-116 p53 Agonism Beta-lactamase Assay, Ratio, Phase 5 (AID 2283599). The essentials:
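HCT-116 cells carrying a p53-inducible beta-lactamase reporter were seeded at 4000 cells/well and dosed after 5 h with compound in DMSO (217-fold dilution). After 16 h at 37C, CCF4-AM substrate was added for 2 h, and the 460/530 nm emission ratio was scored as gain-of-signal versus DMSO.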

A short description of assay [7]: TOX21_p53_BLA_p5_viability: Viability Assessment in the Tox21 HCT-116 p53 Agonism Beta-lactamase Assay, Phase 5 (AID 2283600). In a few lines:
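Workflow: seed 4000 cells per well, wait 5 h, add compounds (DMSO, 217-fold dilution), incubate 16 h, load CCF4-AM 2 h, add CellTiter-Glo, read luminescence after 30 min.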

Assay [8] deals with Cellular tumor antigen p53 (Homo sapiens) (UniProt P04637). Briefly: TOX21_p53_BLA_p4_ratio: Tox21 HCT-116 p53 Agonism Beta-lactamase Assay, Ratio, Phase 4 (AID 2283601). The essentials: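 HCT116 cells carrying an inducible beta-lactamase reporter were plated at 4000 cells/well, rested 5 h, then exposed to compounds in DMSO (217-fold dilution) for 16 h at 37C. CCF4-AM substrate was loaded 2 h at room temperature; 460/530 nm emission ratio scored gain-of-signal versus DMSO.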

With `CC[C@H](C)[C@H](N)C1=N[C@H](C(=O)N[C@@H](CC(C)C)C(=O)N[C@H](CCC(=O)O)C(=O)N[C@H](C(=O)N[C@H]2CCCCNC(=O)[C@H](CC(N)=O)NC(=O)[C@@H](CC(=O)O)NC(=O)[C@H](Cc3cnc[nH]3)NC(=O)[C@@H](Cc3ccccc3)NC(=O)[C@H]([C@@H](C)CC)NC(=O)[C@@H](CCCN)NC2=O)[C@@H](C)CC)CS1` ({Ileψ(thiazoline)Cys}-L[dE]IK[dOrn]I[dF]H[dD]N; lactam 4-C), the result in assay [1], in assay [2], in assay [3], in assay [4], in assay [5] and in assay [6] was inactive. Besides, the molecule was classed as inactive in assay [7] and in assay [8].
As to `CC(=O)Oc1ccc(C2(c3ccc(OC(C)=O)cc3)C(=O)Nc3ccccc32)cc1`, the AC50 in assay [1] is 781 nM (active) and 543 nM (active); in assay [2] it was 540 nM (active) and 368 nM (active); in assay [3] it was 633 nM (active) and 692 nM (active); in assay [4] it was 641 nM (active) and 515 nM (active); in assay [5], 580 nM (active) and 459 nM (active); in assay [6], 663 nM (active) and 407 nM (active). For the same molecule, in assay [8], the AC50 is 555 nM (active) and 464 nM (active). The molecule was called inactive in assay [7].
As to `Cc1ccc2nc(N)[nH]c(=O)c2c1Sc1ccncc1`, the molecule was classed as inactive in assay [1], in assay [5], in assay [6], in assay [7] and in assay [8]. Besides, the values for the AC50 in assay [2], in assay [3] and in assay [4] were 2.17 µM (active), 3.66 µM (active) and 3.22 µM (active), respectively.
Turning to `Cc1cccc(C)c1OCC(=O)N[C@@H](Cc1ccccc1)[C@@H](O)C[C@H](Cc1ccccc1)NC(=O)[C@H](C(C)C)N1CCCNC1=O`, the molecule was called inactive in assay [1], in assay [2], in assay [3], in assay [4], in assay [6] and in assay [7]. Also, the outcome in assay [8] was inactive. In addition, in assay [5], the AC50 was 37.5 µM (active).
As to `CO[C@@]12[C@H](COC(N)=O)C3=C(C(=O)C(C)=C(N)C3=O)N1C[C@@H]1N[C@@H]12`, the AC50 in assay [1] was 33.2 µM (active); in assay [2], 7.59 µM (active); in assay [3], 29.5 µM (active); in assay [4], 3.24 µM (active); in assay [6], 6.3 µM (active); in assay [7], 34.4 µM (active). Besides, in assay [8], the AC50 is 20.8 µM (active). In addition, the molecule was classed as inactive in assay [5].
As for `c1ccc(-c2ccc(C(c3ccccc3)n3ccnc3)cc2)cc1` (stereo not drawn), the outcome in assay [1], in assay [3] and in assay [7] was inactive. Further, the AC50 in assay [2] was 35.9 µM (active); in assay [4], 39.5 µM (active); in assay [5] it was 38.2 µM (active); in assay [6] it was 36.5 µM (active); in assay [8] it was 34.1 µM (active).
For `O=P(O)(OCc1ccccc1)OCc1ccccc1`, the molecule was classed as inactive in assay [1], in assay [2], in assay [3], in assay [4], in assay [5] and in assay [7]. For the same molecule, in assay [8], the result was inactive. In addition, the AC50 in assay [6] was 86.9 µM (active).
Take `O=C(O)c1ccc(Cl)c(Cl)c1`: the result in assay [1], in assay [2], in assay [3], in assay [4], in assay [5] and in assay [6] was inactive. Also, the call in assay [7] and in assay [8] was inactive.
Consider `CC(C)(C)OC(=O)N1C[C@@H](F)C[C@H]1C(=O)O`, for which the result in assay [1], in assay [2], in assay [3], in assay [4], in assay [5] and in assay [6] was inactive. Further, the molecule was called inactive in assay [7] and in assay [8].
For `CN(Cc1cc(Br)cc(Br)c1N)C1CCCCC1`, the call in assay [1], in assay [2], in assay [4], in assay [5], in assay [6] and in assay [7] was inactive. The outcome in assay [8] was inactive. Further, the AC50 in assay [3] is 39.5 µM (active).
As to `CCCCC(=O)OCC(=O)[C@]1(O)Cc2c(O)c3c(c(O)c2[C@@H](O[C@H]2C[C@H](NC(=O)C(F)(F)F)[C@H](O)[C@H](C)O2)C1)C(=O)c1c(OC)cccc1C3=O`, the result in assay [1], in assay [3], in assay [5] and in assay [7] was inactive. Besides, the AC50 in assay [2] was 7.68 µM (active); in assay [4], 8.58 µM (active); in assay [6] it was 7.73 µM (active); in assay [8], 5.24 µM (active).
In the case of `CC(=C(CCO)SSC(CCO)=C(C)N(C=O)Cc1cnc(C)nc1N)N(C=O)Cc1cnc(C)nc1N`, the result in assay [1], in assay [2], in assay [3], in assay [4], in assay [5] and in assay [6] was inactive. The molecule was classed as inactive in assay [7] and in assay [8].
Regarding `Nc1ccc(N)c2ccccc12`, the AC50 in assay [1] was 46 µM (active); in assay [2] it was 16.5 µM (active); in assay [3], 3.49 µM (active); in assay [5], 46 µM (active); in assay [6], 86 µM (active); in assay [7] it was 46 µM (active). Besides, the AC50 in assay [8] is 13.5 µM (active). Also, the outcome in assay [4] was inactive.
In the case of `Cc1cc2nc(N)sc2cc1C`, the result in assay [1], in assay [2], in assay [3], in assay [4], in assay [5] and in assay [6] was inactive. The molecule was classed as inactive in assay [7] and in assay [8].
Take `CN1C(=O)OC(C)(C)C1=O`: the molecule was called inactive in assay [1], in assay [2], in assay [3], in assay [4], in assay [5] and in assay [6]. Moreover, the molecule was classed as inactive in assay [7] and in assay [8].
With `O=C(O)c1cc(=O)[nH]c(=O)[nH]1`, the call in assay [1], in assay [2], in assay [3], in assay [4], in assay [5] and in assay [6] was inactive. The call in assay [7] and in assay [8] was inactive.
As for `CCc1oc2ccccc2c1C(=O)c1cc(I)c(O)c(I)c1`, the AC50 in assay [1] is 23 µM (active); in assay [2], 7.59 µM (active); in assay [3] it was 26.1 µM (active); in assay [4], 20.8 µM (active); in assay [5], 11 µM (active); in assay [7], 24.1 µM (active). Besides, the AC50 in assay [8] was 6.73 µM (active). Moreover, in assay [6], the result was inactive.
Regarding `CCCCCCCCCCCCCCCC(=O)O[C@@H]1[C@@H](O)[C@@H](O)[C@@H]([C@H](NC(=O)[C@@H]2C[C@@H](CCC)CN2C)[C@H](C)Cl)O[C@@H]1SC`, the molecule was classed as inactive in assay [1], in assay [2], in assay [3], in assay [4], in assay [5] and in assay [6]. For the same molecule, the outcome in assay [7] and in assay [8] was inactive.
With `O=C1C(c2[nH]c3ccccc3c2O)=Nc2ccccc21`, the molecule was classed as inactive in assay [1], in assay [2], in assay [3], in assay [4], in assay [5] and in assay [6]. The outcome in assay [7] and in assay [8] was inactive.
Turning to `CCN(CC)c1ccc(C(=C2C=CC(=[N+](CC)CC)C=C2)c2ccccc2)cc1`, the AC50 in assay [1] is 1.81 µM (active); in assay [2], 4.15 µM (active); in assay [3] it was 2.75 µM (active); in assay [4], 6.97 µM (active); in assay [5], 1.94 µM (active); in assay [6], 9.22 µM (active). Further, the AC50 in assay [7] is 2.93 µM (active); in assay [8], 11.1 µM (active).
On to `CCCC(C)c1ccccc1O` (stereo not drawn), for which the molecule was classed as inactive in assay [1], in assay [2], in assay [3], in assay [4], in assay [5] and in assay [6]. Besides, the call in assay [7] and in assay [8] was inactive.
